Nrf2 ARE act – activators of Nrf2 (ARE) signaling | Potency, µM (doses to about 46.1 µM), hits mostly activators | AREc32 ARE-luciferase reporter (MCF7-derived line), luminescence, 24 h | 410,000 compounds, 0.31% hits; further: nearly all actives have a fitted effect of over 65% in size
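Cells of the AREc32 ARE-luciferase line are plated in OPTI-MEM containing 5% FBS and left overnight at 37 deg C. Compounds are pinned in, incubation continues 24 hr, and firefly luciferase signal is then measured.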
Nrf2 block – blocks Nrf2 signaling. A549 ARE-Fluc reporter, luciferase luminescence, 18-24 h. Potency, µM (titrated, usually from 46 µM), actives largely listed as inhibitors. 360,000 compounds, 2.1% hits. AID 504444; further: nearly all actives have a fitted effect of over 60% in size
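Nrf2 function is reported as luminescence of an ARE-controlled luciferase in A549 cells. Compounds were tested at several concentrations, and a CellTiter-Fluor read on the same wells flagged cytotoxicity.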
A549 viability – A549 cytotoxicity, counter-screen for Nrf2 inhibitors; A549 ARE-Fluc cells, CellTiter-Fluor viability, 18-24 h; Potency, µM (highest dose often 46 µM), hits mostly inhibitors; 390,000 compounds, 0.16% hits; AID 504648
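Cytotoxicity counterscreen: CellTiter-Fluor fluorescence was measured in A549 ARE_Fluc cells after 18-24 h of compound exposure in a concentration series. The subsequent BugLite luminescent read reports ARE-luciferase activity.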
ELG1 repair inh – ELG1-dependent DNA repair inhibition. HEK293T ELG1-luciferase reporter, luminescence, 16 h; DNA damage induced by 5-fluorouridine. Potency, µM (series often up to 46.1 µM), hits mostly inhibitors. 330,000 compounds, 2.3% hits; further: nearly all actives have a fitted effect of over 55% in size
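HEK293T cells expressing luciferase-tagged ELG1 (2,000/well) received 5-Fluorouridine plus compound or DMSO for 16 hr at 37 °C. Luciferase was read by ONE-Glo luminescence after 30 min at room temperature.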
Hits are given with their value; [ ] = another dose, or the depositor's remark. Sampled rows, rich in hits. Any-hit rate of the full collection: about 3.7%. The call rests on the fitted dose curve; in most records, active means well fitted curve in the direction sought with a large enough effect; inconclusive means small, poorly fitted or top-dose-only effect, or another doubt; inactive means no such curve, though single readings can be large; an effect the other way counts as inactive or inconclusive.

How did Cc1ccc(C)c(C(=O)COc2ccccc2[N+](=O)[O-])c1 do in these assays?
Nrf2 ARE act: 22.4µM; Nrf2 block: inactive; A549 viability: inactive; ELG1 repair inh: inactive

Results for NC(=O)c1nsc(C(=O)N(c2cccc(O)c2)C(C(=O)NC2CCCC2)c2ccc(Cl)cc2)c1N (stereo not given) ?
Nrf2 ARE act: inactive; Nrf2 block: inactive; A549 viability: inactive; ELG1 repair inh: inactive

What do the screens show for `O=C(Nc1ccc(F)cc1)c1ncn(-c2ccccc2)n1`?
Nrf2 ARE act: inactive; Nrf2 block: inconclusive; A549 viability: inactive

How did Cc1oc(-c2cccc(Cl)c2)nc1Cn1c(SCc2ccc(F)cc2)nc2cccnc21 do in these assays?
Nrf2 ARE act: inactive; Nrf2 block: 18.4µM; A549 viability: inactive

What do the screens show for `O=C(Nc1ccccc1C(=O)N/N=C/c1ccco1)c1ccc(F)cc1`?
Nrf2 ARE act: 2.82µM; Nrf2 block: inactive; A549 viability: inactive; ELG1 repair inh: inactive

Results for O=C(Nc1cccc(Br)c1)c1cc(S(=O)(=O)N2CCOCC2)cs1 ?
Nrf2 ARE act: inactive; Nrf2 block: inconclusive; A549 viability: inactive; ELG1 repair inh: 16µM

Results for Cc1cc(C(F)(F)F)n(-c2nc(C(=O)NNS(=O)(=O)c3ccccc3[N+](=O)[O-])cs2)n1 ?
Nrf2 ARE act: inactive; Nrf2 block: inactive; A549 viability: inactive; ELG1 repair inh: 5.8µM

How did O=C(Nc1cccc(-c2nc3ccccc3s2)c1)c1cc(=O)c2ccccc2o1 do in these assays?
Nrf2 ARE act: inactive; Nrf2 block: inactive; A549 viability: inactive; ELG1 repair inh: 9.2µM

Results for O=C(Nc1ccc(S(=O)(=O)N2CCCC2)cc1)c1ccc([N+](=O)[O-])cc1 ?
Nrf2 ARE act: inactive; Nrf2 block: inconclusive; A549 viability: inactive; ELG1 repair inh: 9.2µM

Results for COc1ccc(NC(=O)C2(C)Cc3c(-c4ccc(N(C)C)cc4)ccnc3O2)cc1OC (stereo not given) ?
Nrf2 ARE act: inactive[9.22 µM]

How did CCN(CC)S(=O)(=O)c1ccc(N2CCOCC2)c(NC(=O)c2cc(Cl)c3c(c2)OCO3)c1 do in these assays?
Nrf2 ARE act: inactive; Nrf2 block: inconclusive; A549 viability: inactive; ELG1 repair inh: 8.2µM

Results for CCOC(=O)c1ccccc1NC(=O)c1sc2ccccc2c1Cl ?
Nrf2 ARE act: inactive; Nrf2 block: inconclusive; A549 viability: inactive

How did C[C@H](O)[C@@H]1C(=O)N2CCc3ccc(N4CCN(C)CC4)cc3[C@@H]2C[C@@H]1N(C)C(=O)c1ccco1 do in these assays?
Nrf2 ARE act: inactive

How did CC(NC(=O)CCCCCNC(=O)N1CCn2c1nc1ccccc12)c1ccccc1 (stereo not given) do in these assays?
Nrf2 ARE act: inactive; Nrf2 block: inactive; A549 viability: inactive; ELG1 repair inh: inconclusive

Results for CCOC(=O)n1cc(-c2cnc(CNC(=O)C(C)(c3ccccc3)c3ccccc3)o2)c2ccccc21 ?
Nrf2 ARE act: inactive; Nrf2 block: inactive; A549 viability: inactive; ELG1 repair inh: inactive

How did COc1ccc(-c2nc(Cn3c(SCc4ccc(F)cc4)nc4cccnc43)c(C)o2)cc1 do in these assays?
Nrf2 ARE act: inactive; Nrf2 block: 18.4µM; A549 viability: inconclusive

What do the screens show for `COc1ccc(C(=O)Nc2ccc(NC(=O)c3ccccc3)cc2)cc1S(=O)(=O)N1CCOCC1`?
Nrf2 ARE act: inactive; Nrf2 block: inconclusive; A549 viability: inactive; ELG1 repair inh: inactive

What do the screens show for `COc1cccc(CN2C(=O)C(C)N(C(=O)c3c(F)cccc3F)c3ccccc32)c1` (stereo not given)?
Nrf2 ARE act: inactive; Nrf2 block: 21µM; A549 viability: inactive; ELG1 repair inh: inconclusive

How did COc1cc(-c2cc(C(=O)Nc3ccc(O)cc3)c3ccccc3n2)cc(OC)c1OC do in these assays?
Nrf2 ARE act: inactive; Nrf2 block: inactive; A549 viability: inactive; ELG1 repair inh: 5.8µM

What do the screens show for `CCN(CC)S(=O)(=O)c1cc(NC(=O)C(C)N2CCc3ccccc32)ccc1C` (stereo not given)?
Nrf2 ARE act: inactive; Nrf2 block: inconclusive; A549 viability: inactive; ELG1 repair inh: inconclusive

Results for Cc1nn(C2CCS(=O)(=O)C2)c(Cl)c1/C=C/C(=O)OCC(=O)c1cc(C)n(-c2ccc(F)cc2)c1C (stereo not given) ?
Nrf2 ARE act: inactive; Nrf2 block: 21µM; A549 viability: inactive; ELG1 repair inh: 13µM

Results for O=C(Nc1cccc([N+](=O)[O-])c1)Nc1cccs1 ?
Nrf2 ARE act: 7.1µM; Nrf2 block: inactive; A549 viability: inactive; ELG1 repair inh: inactive

What do the screens show for `CCN(CC)c1ccc(NC(=O)CCS(=O)(=O)c2ccc(Br)cc2)c(C)c1`?
Nrf2 ARE act: inactive; Nrf2 block: inactive; A549 viability: inactive; ELG1 repair inh: inactive

Results for CCOc1ccc(NC(=O)CN(C)C(=O)CCNC(=O)c2ccco2)cc1OCC ?
Nrf2 ARE act: inactive; Nrf2 block: inactive; A549 viability: inactive; ELG1 repair inh: inactive

Results for COc1ccc(CC(=O)NNC(=O)COc2ccc(C)cc2)cc1S(=O)(=O)N1CCOCC1 ?
Nrf2 ARE act: inactive; Nrf2 block: inactive; A549 viability: inactive; ELG1 repair inh: inactive

How did Cc1cccc2sc(NNC(=O)c3ccc(S(=O)(=O)N4CCCC(C)C4)cc3)nc12 (stereo not given) do in these assays?
Nrf2 ARE act: inactive; Nrf2 block: inconclusive; A549 viability: inactive; ELG1 repair inh: inconclusive

Results for O=C(O)c1ccccc1-c1c2cc(I)c(=O)c(I)c-2oc2c(I)c(O)c(I)cc12 ?
Nrf2 ARE act: inactive; Nrf2 block: inactive; A549 viability: 9.2µM

Results for COc1cc2c(cc1OC)C(C)N(C(=O)/C=C/c1cc(OC)c(OC)c(OC)c1)CC2 (stereo not given) ?
Nrf2 ARE act: inactive; Nrf2 block: inconclusive; A549 viability: inactive; ELG1 repair inh: 18.3µM

What do the screens show for `O=C(/C=C/c1ccc(Cl)cc1)N1CCN(c2ccc([N+](=O)[O-])c(N3CCOCC3)c2)CC1`?
Nrf2 ARE act: inactive; Nrf2 block: inactive; A549 viability: inactive; ELG1 repair inh: 18µM

Results for COc1ccc(-c2nn(-c3ccccc3)cc2/C=N/n2cnnc2)cc1OC ?
Nrf2 ARE act: inactive; Nrf2 block: inactive; A549 viability: inactive; ELG1 repair inh: inconclusive

What do the screens show for `O=C(Nc1nc(-c2ccccc2)cs1)C1CCCN(S(=O)(=O)c2ccccc2)C1` (stereo not given)?
Nrf2 ARE act: inactive; Nrf2 block: 21µM; A549 viability: inactive[1.84 µM]; ELG1 repair inh: 2.3µM

What do the screens show for `CCOC(=O)c1ccc(NC(=O)c2ccc(C)c(S(=O)(=O)N3CCOCC3)c2)cc1`?
Nrf2 ARE act: inactive; Nrf2 block: inconclusive; A549 viability: inconclusive; ELG1 repair inh: 4.61µM

How did Cc1cccc(C)c1-n1nnnc1C1c2ccccc2C(=O)N1CCc1ccccc1F (stereo not given) do in these assays?
Nrf2 ARE act: 12.6µM

Results for CSc1ncccc1C(=O)OCC(=O)Nc1ccc2c(c1)CCC2 ?
Nrf2 ARE act: inactive; Nrf2 block: inactive; A549 viability: inactive; ELG1 repair inh: inconclusive

How did O=C(/C=C/c1ccccc1)Nc1nc(-c2ccncc2)cs1 do in these assays?
Nrf2 ARE act: inactive; Nrf2 block: 13µM; A549 viability: inconclusive; ELG1 repair inh: inconclusive

Results for COc1ccc2c(c1)c(C(C)=O)c(C)n2CCc1ccc(OC)c(OC)c1 ?
Nrf2 ARE act: inactive; Nrf2 block: inactive; A549 viability: inactive; ELG1 repair inh: inactive

Results for Cc1cc(C)cc(NC(=O)CS(=O)(=O)c2cccc3nsnc23)c1 ?
Nrf2 ARE act: inactive; Nrf2 block: inactive; A549 viability: inactive; ELG1 repair inh: inactive

From PubChem BioAssay
